nsP2pro primary – Primary qHTS for inhibitors of NSP2Pro chikungunya virus (CHIKV) | FRET peptide cleavage, nsP2pro, fluorescence 1 h | Potency, µM (series often up to 24.9 µM), for inactives: at the top dose activity change, negative = inhibition, hits mostly inhibitors | actives 1.1% (n = 31,000) | AID 1964107, 2024; also: nearly all actives have a fitted effect of over 60% in size
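Recombinant nsP2pro (150 nM) was preincubated with compound 15 min at room temperature in 10 mM Tris-HCl pH 8.0, 0.01% Tween 20. Peptide 2 FRET substrate (2.5 uM) was then added and fluorescence read after 1 h. Seven-point series, up to 25 uM.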
CHIKV nsP2 cell – Secondary cell base assay for inhibitors of NSP2Pro Chikungunya virus (CHIKV). shares compounds with nsP2pro primary. cell-based CHIKV nsP2 protease reporter assay. Potency, µM (top dose mostly 51.1 µM), for the others: top-dose activity change, negative = inhibition, usual class: inhibitors. actives 10% (n = 450). AID 1964100, 2024; also: nearly all actives have a fitted effect of over 70% in size
Target sequence (Q8JUX6 220-798 limits assumed): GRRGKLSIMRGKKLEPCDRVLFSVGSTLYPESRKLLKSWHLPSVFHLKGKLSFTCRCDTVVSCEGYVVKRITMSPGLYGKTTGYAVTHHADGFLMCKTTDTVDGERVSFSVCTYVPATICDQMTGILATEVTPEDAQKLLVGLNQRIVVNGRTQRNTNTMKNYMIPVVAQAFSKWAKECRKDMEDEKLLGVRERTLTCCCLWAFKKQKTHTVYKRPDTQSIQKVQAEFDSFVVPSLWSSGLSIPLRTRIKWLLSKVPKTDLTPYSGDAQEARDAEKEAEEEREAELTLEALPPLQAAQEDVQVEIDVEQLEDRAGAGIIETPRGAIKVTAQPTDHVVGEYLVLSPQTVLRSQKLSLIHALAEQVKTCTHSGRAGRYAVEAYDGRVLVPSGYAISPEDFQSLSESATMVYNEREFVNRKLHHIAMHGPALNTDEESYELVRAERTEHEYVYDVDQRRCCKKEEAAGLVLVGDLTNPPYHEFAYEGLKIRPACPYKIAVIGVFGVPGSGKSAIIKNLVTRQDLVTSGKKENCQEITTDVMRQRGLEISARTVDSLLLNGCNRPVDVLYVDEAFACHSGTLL
CHIKV NSP2 FL – Selectivity profile for inhibitors of NSP2Pro chikungunya virus (CHIKV): Full length NSP2 enzyme counterscreen (CHIKV-NSP2). Full-length CHIKV NSP2 protease enzymatic counterscreen. shares compounds with nsP2pro primary. AID 1964101, 2024. Potency, µM (top dose mostly 50.7 µM), for the others: top-dose activity change, negative = inhibition, usual class: inhibitors. actives 39% (n = 410); also: nearly all actives have a fitted effect of over 65% in size
Furin counterscr – Selectivity profile for inhibitors of NSP2Pro chikungunya virus (CHIKV): Human furin counterscreen | actives 6% (n = 410) | shares compounds with nsP2pro primary | Potency, µM (doses to about 50.6 µM), without a hit: at the top dose activity change, negative = inhibition, actives largely listed as inhibitors | Recombinant human furin enzymatic counterscreen, fluorogenic substrate
NS23 peptide cs – Selectivity profile for inhibitors of NSP2Pro chikungunya virus (CHIKV): Endogenous NS2/3 peptide Counterscreen; Purified CHIKV nsP2 protease, endogenous NS2/3 peptide cleavage; shares compounds with nsP2pro primary; actives 34% (n = 410); Potency, µM (highest dose often 51 µM), for the others: at the highest dose activity change, negative = inhibition, usual class: inhibitors; also: nearly all actives have a fitted effect of over 55% in size
Papain cs – Selectivity profile for inhibitors of NSP2Pro chikungunya virus (CHIKV): Papain Counterscreen; shares compounds with nsP2pro primary; purified papain protease activity, enzymatic inhibition; Potency, µM (series often up to 51 µM), without a hit: at the top dose activity change, negative = inhibition, usual class: inhibitors; actives 5% (n = 410); AID 1964104, 2024
nsP2pro conf qHTS – Confirmatory qHTS for inhibitors of NSP2Pro chikungunya virus (CHIKV); shares compounds with nsP2pro primary; CHIKV nsP2 protease enzymatic activity, qHTS; Potency, µM (top dose mostly 25.5 µM), for the others: at the highest dose activity change, negative = inhibition, actives largely listed as inhibitors; actives 43% (n = 410); also: nearly all actives have a fitted effect of over 75% in size
HCV NS3 4A cs – Selectivity profile for inhibitors of NSP2Pro chikungunya virus (CHIKV): NS34A-HCV Counterscreen | shares compounds with nsP2pro primary | HCV NS3/4A protease biochemical counterscreen | Potency, µM (highest dose often 50.9 µM), usual class: inhibitors | actives 20% (n = 410) | AID 1964106, 2024; also: nearly all actives have a fitted effect of over 55% in size
Numbers without * were called inactive; i = inactive; ? = inconclusive; . = no result given; ! = a repeat was not active; [ ] = another dose, or the depositor's remark. The sample as a whole holds a higher share of hits than the screen did. Calls follow the shape of the full dose curve. % is scaled to controls: 0 for no effect and ±100 for the full control effect; potency is read from the fitted curve at half-maximal effect.

SMILES	nsP2pro primary	CHIKV nsP2 cell	others
CSc1nc2c(c(=O)[nH]1)C(c1cccc(F)c1F)CC(=O)N2 (stereo not drawn)	-27%	.
Cc1oc(-c2ccccc2)nc1CCOc1ccc(CC2C(=O)NOC2=O)cc1 (stereo not drawn)	-18%	.
COC[C@@H]1CN(S(=O)(=O)c2ccccc2C)C[C@H]1c1nc(C)no1	i	.
Cc1c(-c2cnccn2)ssc1=S	5µM*!	?	CHIKV NSP2 FL=13µM*;Furin counterscr=-13%;NS23 peptide cs=9.2µM*;Papain cs=-23%;nsP2pro conf qHTS=4µM*;HCV NS3 4A cs=i
CCCCCOc1ccc(-c2ccc(-c3ccc(C(=O)N[C@H]4C[C@@H](O)[C@@H](O)NC(=O)[C@@H]5[C@@H](O)[C@@H](C)CN5C(=O)[C@H]([C@@H](C)O)NC(=O)[C@H]([C@H](O)[C@@H](O)c5ccc(O)cc5)NC(=O)[C@@H]5C[C@@H](O)CN5C(=O)[C@H]([C@@H](C)O)NC4=O)cc3)cc2)cc1	i	.
CN(C)Cc1nnc(C2CC(NC(=O)Cc3c(F)cccc3Cl)C2)n1C (stereo not drawn)	-8%	.
O=C(NC1CCCCC1)O[C@@H]1CO[C@H]2[C@@H]1OC[C@@H]2NS(=O)(=O)c1ccc(Cl)cc1	-21%	.
O=C(Nc1ccc(N2CCOCC2)c(Cl)c1)c1ccc(Br)o1	?	18µM*	CHIKV NSP2 FL=13%;Furin counterscr=-13%;NS23 peptide cs=14%;Papain cs=-18%;nsP2pro conf qHTS=9%;HCV NS3 4A cs=i
Cc1ccc(CNC(=O)c2cc3sccc3n2Cc2ccc(F)cc2)cc1	14%	.
CCC1=C(C)C(=O)C(C)CC12C(=O)CCC2C(=O)O (stereo not drawn)	4%	.
CC(C(=O)O)c1ccc(C(=O)c2cccs2)cc1 (stereo not drawn)	-17%[39.2 µM]	.
COc1ccccc1OCC(=O)NCc1nc(-c2ccc(Cl)cc2)no1	-14%	.
CN(C)c1cccc(-c2ncc(F)c(N3CCC(C(N)=O)CC3)n2)c1	?	50%	CHIKV NSP2 FL=3%;Furin counterscr=-2%;NS23 peptide cs=4%;Papain cs=-8%;nsP2pro conf qHTS=14%;HCV NS3 4A cs=i
COC(=O)c1ccc(Cn2nnc3sc4c(c3c2=O)CCCC4)cc1	-22%	.
N#Cc1cccc(CSc2nc3ncc(Br)cc3[nH]2)c1	-11%	.
C=C1C(OC(C)=O)C(=O)C2C(C)(C)C(O)CCC2(C)C1CC(OC(C)=O)/C(C)=C/COC(C)=O (stereo not drawn)	22%[10 µM]	.
Cc1ccc(OCCn2c(CCNC(=O)c3cc(N)ccc3N)nc3ccccc32)cc1	-1%	.
CCCC(=O)N1Cc2ccccc2CC2(CCCN(Cc3ccccn3)C2)C1 (stereo not drawn)	i	.
Cc1oc2c(c1C(=O)N1CCOCC1)CN(Cc1cccnc1)CC2	-11%	.
CC1(C)SCCN(S(=O)(=O)c2ccc(OCC#CCO)cc2)[C@H]1C(=O)NO	?	-13%	CHIKV NSP2 FL=?;Furin counterscr=-3%;NS23 peptide cs=2%;Papain cs=-3%;nsP2pro conf qHTS=?;HCV NS3 4A cs=i
CCOc1ccc(NC(=O)c2cnc(N3CCCCC3)c3ccccc23)cc1	2%	.
COc1cccc(C(=O)N2CCOC[C@H](Oc3ccccc3)C2)c1	3%[39.2 µM]	.
CN1CCN(c2ccc(NC(=O)c3cccs3)cn2)CC1	-10%	.
CCC(=O)C1CCCN(C(=O)CC(c2ccc3c(c2)OCO3)c2c(O)cc(OC)cc2OC)C1 (stereo not drawn)	0%[39.2 µM]	.
NC(CO)C(=O)NNCc1ccc(O)c(O)c1O (stereo not drawn)	1.8µM*	-9%	CHIKV NSP2 FL=6.5µM*;Furin counterscr=-9%;NS23 peptide cs=4.1µM*;Papain cs=-1%;nsP2pro conf qHTS=1.3µM*;HCV NS3 4A cs=?
Cc1cc(C)nc(NC(=S)N2CCN(c3nccc4ccccc34)CC2)c1	-7%	.

Screening results (PubChem BioAssay)
